# Results filed as inconclusive are left out. Entries that show only a call come without a potency. Calls of active or inactive are those of the source. Unless noted, calls follow the shape of the dose curve; as a rule, active = well fitted curve in the direction sought with a large enough effect; inconclusive = small, poorly fitted or top-dose-only effect, or another doubt; inactive = no such curve, though single readings can be large; an effect the other way counts as inactive or inconclusive.
# Legend:
# [1] = target: Alpha-galactosidase A (Homo sapiens) (UniProt P06280); test: Counterscreen for Glucocerebrosidase Inhibitors: qHTS Assay for Human alpha-Galactosidase at pH 4.5 (AID 992)
# Sequence of Alpha-galactosidase A (Homo sapiens) (P06280 whole entry, looked up): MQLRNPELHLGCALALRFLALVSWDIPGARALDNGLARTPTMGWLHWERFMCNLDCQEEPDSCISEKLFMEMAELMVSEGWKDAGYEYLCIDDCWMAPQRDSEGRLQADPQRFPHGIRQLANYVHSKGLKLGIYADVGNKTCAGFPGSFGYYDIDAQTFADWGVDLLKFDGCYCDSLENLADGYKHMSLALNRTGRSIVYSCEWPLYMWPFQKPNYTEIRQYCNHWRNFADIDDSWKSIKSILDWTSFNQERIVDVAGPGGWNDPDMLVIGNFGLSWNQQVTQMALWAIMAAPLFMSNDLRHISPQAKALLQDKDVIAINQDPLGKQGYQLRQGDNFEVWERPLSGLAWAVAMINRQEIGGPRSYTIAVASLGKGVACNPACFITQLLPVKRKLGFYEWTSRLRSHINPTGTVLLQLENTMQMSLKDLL
# Procedure, shortened: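 Read-out is 4-methylumbelliferone fluorescence (365 nm excitation, 440 nm emission) after a pH 10 NaOH/glycine stop. Reactions held 2 nM enzyme and 80 uM substrate at pH 4.5 for 20 min at room temperature.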
# [2] = target: Alpha-galactosidase (Coffea arabica) (UniProt Q42656); test: Counterscreen for Glucocerebrosidase Inhibitors: qHTS Assay for Coffee Bean alpha-Galactosidase at pH 5.9 (AID 998)
# Sequence of Alpha-galactosidase (Coffea arabica) (Q42656 whole entry, looked up): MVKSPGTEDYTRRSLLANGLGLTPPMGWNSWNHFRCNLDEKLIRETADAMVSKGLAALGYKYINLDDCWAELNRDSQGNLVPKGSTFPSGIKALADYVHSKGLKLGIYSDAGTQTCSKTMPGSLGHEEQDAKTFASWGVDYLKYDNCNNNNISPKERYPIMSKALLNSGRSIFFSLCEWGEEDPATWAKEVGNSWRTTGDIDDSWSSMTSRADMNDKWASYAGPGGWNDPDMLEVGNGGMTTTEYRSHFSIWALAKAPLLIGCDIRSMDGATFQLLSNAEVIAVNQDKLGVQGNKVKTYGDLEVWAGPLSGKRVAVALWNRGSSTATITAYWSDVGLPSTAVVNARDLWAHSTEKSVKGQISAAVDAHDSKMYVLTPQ
# Procedure, shortened: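 Green coffee bean enzyme (2 nM final) was incubated with compounds (0.7 nM–77 uM) and 4-methylumbelliferyl alpha-D-galactopyranoside (80 uM) in citrate buffer pH 5.9, 20 min at room temperature. High-pH stop; fluorescence 365/440 nm; AC50 from Hill fits.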
# [3] = Validation of Assay for Modulators of Lamin A Splicing (AID 1459; active = well fitted curve in the direction sought with a large enough effect in the signal ratio; the % refers to the signal ratio;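 also: cells exposed to compound for two days before reading; ratio rise marks activators and ratio drop marks inhibitors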)
# Procedure, shortened: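 Dual-reporter HeLa S3 line (lamin A-EGFP minigene, DsRed2) treated with compounds 48 hrs, 0.5% DMSO final. Endpoint: EGFP/DsRed2 total intensity ratio from laser-scanning microplate cytometry.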
# [4] = qHTS Assay for Lipid Storage Modulators (AID 1519; calls by dose curve); settings: Drosophila S3 cells, BODIPY lipid droplet/cell ratio, laser cytometry, cells loaded with oleic acid; for activity change, negative = inhibition: at 57.5 µM (top of the series)
# Procedure, shortened: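 Cells seeded at 5,000 per well were treated with compounds over a concentration series and loaded with oleic acid (400 uM, as added). Lipid droplet fluorescence (488 nm excitation, 500-530 nm channel) was read by laser-scanning cytometry and normalized to 20 uM Triacsin C.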
# [5] = Counterscreen for APE1 Inhibitors: Fluorescent Dye Displacement Validation Assay (AID 1707)
# Procedure, shortened: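 ThO 250 nM + dsDNA 50 nM (THF abasic site, 5'-TAMRA), Tris-HCl pH7.5/50mM NaCl/2 mM MgCl2/0.01% Tween-20; compounds pin-transferred; ex 480/em 540 nm endpoint. Neutral = no compound; no-DNA ThO wells = negative control.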
# [6] = target: Endonuclease 4 (Escherichia coli (strain K12)) (UniProt P0A6C1); test: Counterscreen for APE1 Inhibitors: qHTS Validation Assay for Inhibitors of Endonuclease IV (AID 1708)
# Procedure, shortened: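 Concentration-response counterscreen run identically to the APE1 assay: 15 min room-temperature preincubation of 2 nM enzyme with compound, reaction started with 50 nM quenched abasic DNA, progress taken from kinetic fluorescence.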
# [7] = qHTS for differential inhibitors of proliferation of Plasmodium falciparum line Dd2 (AID 1882); settings: Potency: Plasmodium falciparum Dd2 proliferation inhibition; also: nearly all actives have a fitted effect of over 65% in size
# Procedure, shortened: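 Dd2-infected erythrocytes (0.3% parasitemia, 2.5% hematocrit final) incubated with compound 72 h at 37 C, 5% CO2; lysed with saponin/Triton buffer containing SYBR Green I, incubated overnight in the dark, then read by fluorescence (485/535 nm). Normalized to 0.29 uM artemisinin and DMSO.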
# [8] = qHTS for differential inhibitors of proliferation of Plasmodium falciparum line W2 (AID 1883); settings: Potency: Plasmodium falciparum W2 proliferation inhibition;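 also: parasites grown with compound for 72 h before lysis and staining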; also: potency is read from the fitted curve at half-maximal effect
# [9] = qHTS Assay for Modulators of Human Peripheral Myelin Protein 22 (PMP22) Expression/Activity (AID 1967; active = well fitted curve in the direction sought with a large enough effect in the signal ratio; the % refers to the signal ratio)
# Procedure, shortened: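 Engineered MSC80 cells, Pmp22-promoter green and EF-alpha red luciferase reporters; 24h compound treatment at 37 °C. Concentration-response fits on green, red and ratio signals, each overlap-corrected, with %Activity normalized to untreated wells.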
# [10] = target: DNA repair nuclease/redox regulator APEX1 (Homo sapiens) (UniProt P27695); test: qHTS Validation Assay for Inhibitors of the Human Apurinic/apyrimidinic Endonuclease 1 (APE1) (AID 1705;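 also: TAMRA fluorescence gain over two minutes as APE1 cuts a quenched THF abasic duplex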)
# Sequence of DNA repair nuclease/redox regulator APEX1 (Homo sapiens) (P27695 whole entry, looked up): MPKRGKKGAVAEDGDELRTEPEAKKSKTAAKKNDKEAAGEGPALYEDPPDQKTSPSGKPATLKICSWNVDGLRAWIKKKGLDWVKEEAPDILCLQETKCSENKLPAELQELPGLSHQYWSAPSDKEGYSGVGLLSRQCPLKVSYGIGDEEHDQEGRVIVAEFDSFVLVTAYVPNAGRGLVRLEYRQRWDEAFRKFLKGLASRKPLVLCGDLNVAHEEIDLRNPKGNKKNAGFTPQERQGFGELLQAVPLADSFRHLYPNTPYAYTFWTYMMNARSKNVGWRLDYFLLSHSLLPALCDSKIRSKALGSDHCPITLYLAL
# Procedure, shortened: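 Substrate: 50 nM final fluorophore/quencher THF-abasic duplex. Enzyme preincubated with compounds 15 min, RT. Progress derived from fluorescence difference, third minus first kinetic read.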
# [11] = qHTS for differential inhibitors of proliferation of Plasmodium falciparum line 7G8 (AID 1815);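 also: parasite growth measured after three days of incubation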; also: potency is read from the fitted curve at half-maximal effect
# [12] = qHTS for differential inhibitors of proliferation of Plasmodium falciparum line GB4 (AID 1816); settings: Potency: Plasmodium falciparum GB4 proliferation inhibition;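 also: parasite growth measured after 72 h incubation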; also: potency is read from the fitted curve at half-maximal effect
# [13] = qHTS for differential inhibitors of proliferation of Plasmodium falciparum line 3D7 (AID 1876); also: potency is read from the fitted curve at half-maximal effect
# [14] = qHTS for differential inhibitors of proliferation of Plasmodium falciparum line D10 (AID 1877);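 also: parasites grown with compound for 72 h before DNA staining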; also: potency is read from the fitted curve at half-maximal effect
# [15] = qHTS for differential inhibitors of proliferation of Plasmodium falciparum line HB3 (AID 1886); settings: Potency: Plasmodium falciparum HB3 proliferation inhibition;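 also: parasites grown with compound for 72 h before SYBR Green readout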; also: potency is read from the fitted curve at half-maximal effect
# [16] = Cell Viability - LYMP2-024 (AID 988); also: nearly all actives have a fitted effect of over 60% in size
# Procedure, shortened: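 Human lymphoblastoid LYMP2-024 cells (2500/well) rested 5 hr, then treated with compound for 24 hr at 37 C in complete medium. Viability was measured as intracellular ATP by CellTiter-Glo luminescence. AC50 values came from Hill-equation fits.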
# [17] = Cell Viability - LYMP2-026 (AID 989); also: nearly all actives have a fitted effect of over 50% in size
# Procedure, shortened: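 Human lymphoblastoid LYMP2-026 cells, 2500/well, exposed to compound 24 h at 37 C in complete medium. Viability as intracellular ATP by CellTiter-Glo luminescence; AC50 from Hill fits of qHTS concentration-response.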
# [18] = Cell Viability - LYMP1-002 - Assay at 24 hr (AID 993)
# Procedure, shortened: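 Human lymphoblastoid LYMP1-002 cells (2500/well) treated 24 h at 37 °C; viability as intracellular ATP by CellTiter-Glo luminescence. Tetraoctylammonium bromide as positive control; AC50 from Hill-equation fits of qHTS concentration-response.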
# [19] = Cell Viability - LYMP1-002 - Assay at 40 hr (AID 994); also: nearly all actives have a fitted effect of over 60% in size
# Procedure, shortened: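 LYMP1-002 human lymphoblastoid cells (2500/well, complete medium) were treated with compounds for 40 hr at 37 C. Intracellular ATP was measured by CellTiter-Glo luminescence, and AC50 values came from Hill-equation fits of concentration-response data; tetraoctylammonium bromide was the positive control.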
# [20] = target: alpha-glucosidase (Oryza sativa, rice) (UniProt Q653V4); test: Counterscreen for Glucocerebrosidase Inhibitors: qHTS Assay for Rice alpha-Glucosidase at pH 5.0 (AID 997)
# Procedure, shortened: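 Rice alpha-glucosidase (4 nM final) with 400 uM 4-methylumbelliferyl-alpha-D-glucopyranoside in citrate buffer pH 5.0, 20 min at room temperature, stopped at pH 10; fluorescence 365/440 nm, compounds 0.7 nM–77 uM, AC50 from Hill fits.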
# [21] = measured here: cell count channel max response
# [22] = measured here: lipid channel max response
smiles,measurement,setting,value
CC(C)NP(=O)(NC(C)C)OP(=O)(NC(C)C)NC(C)C,outcome,[1],inactive
same,outcome,[2],inactive
same,outcome,[3],inactive
same,"activity change, negative = inhibition",[4],2% (inactive)
same,max response,[4]; [21],-5.61%
same,max response,[4]; [22],-4.03%
same,Potency,[5],inactive
same,Potency,[6],inactive
same,Potency,[7],inactive
same,Potency,[8],11.2 µM (active)
same,outcome,[9],inactive
CC(C)CC(NP(=O)(O)O[C@@H]1O[C@@H](C)[C@H](O)[C@@H](O)[C@H]1O)C(=O)NC(Cc1c[nH]c2ccccc12)C(=O)O (some centres undefined),outcome,[3],inactive
same,"activity change, negative = inhibition",[4],3.22% (inactive)
same,max response,[4]; [21],23.5%
same,max response,[4]; [22],29.8%
same,Potency,[10],inactive
same,Potency,[5],inactive
same,Potency,[6],inactive
same,Potency,[11],inactive
same,Potency,[12],inactive
same,Potency,[13],inactive
same,Potency,[14],inactive
same,Potency,[7],inactive
same,Potency,[8],inactive
same,Potency,[15],inactive
same,outcome,[9],inactive
Cc1o[nH]c(=O)c1CC(N)C(=O)O (centres undefined),outcome,[3],inactive
same,"activity change, negative = inhibition",[4],0.836% (inactive)
same,max response,[4]; [21],-21.1%
same,max response,[4]; [22],-19%
same,Potency,[10],inactive
same,Potency,[5],inactive
same,Potency,[6],inactive
same,Potency,[11],inactive
same,Potency,[12],inactive
same,Potency,[13],inactive
same,Potency,[14],inactive
same,Potency,[7],inactive
same,Potency,[8],inactive
same,Potency,[15],inactive
same,outcome,[9],inactive
CN(C(=O)Cc1ccc(Cl)c(Cl)c1)C(CN1CCCC1)c1cccc(OCC(=O)O)c1 (centres undefined),outcome,[3],inactive
same,"activity change, negative = inhibition",[4],2.91% (inactive)
same,max response,[4]; [21],8.86%
same,max response,[4]; [22],13%
same,Potency,[5],inactive
same,Potency,[6],inactive
same,Potency,[13],inactive
same,Potency,[7],inactive
same,Potency,[8],14.1 µM (active)
same,Potency,[15],inactive
COc1ccc2c(c1OC)C(=O)OC2C1c2cc3c(cc2CCN1C)OCO3 (centres undefined),Potency,[16],inactive
same,Potency,[17],inactive
same,Potency,[18],inactive
same,Potency,[19],inactive
same,outcome,[3],inactive
same,"activity change, negative = inhibition",[4],1.56% (inactive)
same,max response,[4]; [21],61%
same,max response,[4]; [22],66.1%
same,Potency,[10],inactive
same,Potency,[5],inactive
same,Potency,[6],inactive
same,Potency,[11],inactive
same,Potency,[13],inactive
same,Potency,[14],inactive
same,Potency,[7],inactive
same,Potency,[15],inactive
NNC(N)=O,Potency,[16],inactive
same,Potency,[17],inactive
same,outcome,[1],inactive
same,Potency,[18],inactive
same,Potency,[19],inactive
same,outcome,[20],inactive
same,outcome,[2],inactive
same,outcome,[3],inactive
same,"activity change, negative = inhibition",[4],1.16% (inactive)
same,max response,[4]; [21],-7.78%
same,max response,[4]; [22],-7.06%
same,Potency,[10],inactive
same,Potency,[5],inactive
same,Potency,[11],inactive
same,Potency,[12],inactive
same,Potency,[13],inactive
same,Potency,[14],inactive
same,Potency,[7],inactive
same,Potency,[8],inactive
same,Potency,[15],inactive
same,outcome,[9],inactive
C=CCN1CC[C@]23c4c5ccc(O)c4O[C@H]2/C(=N/NC(=O)c2ccccc2)CC[C@@]3(O)[C@H]1C5,outcome,[3],inactive
same,"activity change, negative = inhibition",[4],-1.45% (inactive)
same,max response,[4]; [21],-18.8%
same,max response,[4]; [22],-20.5%
same,Potency,[10],inactive
same,Potency,[5],inactive
same,Potency,[6],inactive
same,Potency,[11],10 µM (active)
same,Potency,[12],8.91 µM (active)
same,Potency,[13],10 µM (active)
same,Potency,[14],3.16 µM (active)
same,Potency,[8],3.16 µM (active)
same,Potency,[15],11.2 µM (active)
same,outcome,[9],inactive
OC1CCCCC1N1CCC(c2ccccc2)CC1 (centres undefined),outcome,[3],inactive
same,"activity change, negative = inhibition",[4],6.18% (inactive)
same,max response,[4]; [21],4.61%
same,max response,[4]; [22],12.5%
same,Potency,[5],inactive
same,Potency,[6],inactive
same,Potency,[13],inactive
same,Potency,[14],inactive
same,Potency,[7],inactive
same,Potency,[8],10 µM (active)
same,Potency,[15],inactive
same,outcome,[9],inactive
